The text below walks through data of PubChem BioAssay (NCI).

SMILES strings stand for the structures. This is part of a sample that, as a whole, favours compounds with a hit. Of some 83,000 tested, about 20% had one in any assay.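 Results are percent growth after 48 hours of single-concentration exposure. 100 means growth as in untreated cells, lower positive values show inhibition; negative values down to -100 show cell death.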 Unmarked numbers belong to inactive results. Activity calls are given as the source filed them. How the source made its calls: active means growth percent below 10; inactive means the rest.

Test systems include SK-MEL-2 melanoma; EKVX NSCLC; SN12C renal; UO-31 renal; TK-10 renal; ACHN renal; CAKI-1 renal; A498 renal; CCRF-CEM leukemia; MOLT-4 leukemia; SR leukemia; RPMI-8226 leukemia; OVCAR-8 ovarian; OVCAR-5 ovarian; OVCAR-4 ovarian; SK-OV-3 ovarian; IGROV1 ovarian; OVCAR-3 ovarian; HS 578T breast; NCI/ADR-RES ovarian.
Holding throughout (test): NCI-60 one-dose screen, 48 h (100 = growth as untreated, 0 = no growth, -100 = all killed)
Holding throughout (conditions): 10 µM unless noted

As for `C#CC#CC#CC#CC#CC#CC#CC#CCC1OC[C@H](COC(=O)O[C@@H](C(=O)O[C@H]2C[C@@]3(O)[C@@H](OC(=O)c4ccccc4)[C@@H]4[C@]5(OC(C)=O)CO[C@@H]5C[C@H](O)[C@@]4(C)C(=O)[C@H](OC(C)=O)C(=C2C)C3(C)C)[C@@H](NC(=O)c2ccccc2)c2ccccc2)O1` (stereo not given in full), the growth in the assay with SK-MEL-2 melanoma was 36.2%; with EKVX NSCLC, 60.2%; in the assay with SN12C renal it was 31.2%; with UO-31 renal, 95.1%; in the assay on TK-10 renal, 84.9%; in the assay with ACHN renal, 69.8%. Further, the growth with CAKI-1 renal was 59.5%; in the assay with A498 renal it was -1.18% (active); with CCRF-CEM leukemia, 15.1%; with MOLT-4 leukemia, 28.5%; in the assay on SR leukemia, 24.6%; in the assay on RPMI-8226 leukemia, 15.4%. The growth was 31.4% in the assay with OVCAR-8 ovarian; 26% in the assay on OVCAR-5 ovarian; 57.5% with OVCAR-4 ovarian; 53.5% in the assay with SK-OV-3 ovarian; 33.2% in the assay on IGROV1 ovarian; 9.45% (active) with OVCAR-3 ovarian. The growth in the assay on HS 578T breast is 8.95% (active); in the assay with NCI/ADR-RES ovarian, 106%.
Consider `COc1ccc(C[n+]2c3ccccc3n3c4ccc(N)cc4ccc32)c(OC)c1OC`, for which the growth in the assay with SK-MEL-2 melanoma was 44%; in the assay on EKVX NSCLC, 49.3%; in the assay on SN12C renal, 6.42% (active); in the assay on UO-31 renal, 88.7%; in the assay with TK-10 renal it was 78.2%; in the assay on ACHN renal, 101%. Besides, the growth was 96.6% in the assay with CAKI-1 renal; 81.3% in the assay with A498 renal; 40.4% in the assay on CCRF-CEM leukemia; 67.9% in the assay on MOLT-4 leukemia; 41.2% in the assay on SR leukemia; 15.1% with RPMI-8226 leukemia. Also, the growth was 46.8% in the assay on OVCAR-8 ovarian; 99.6% in the assay with OVCAR-5 ovarian; 55.5% with OVCAR-4 ovarian; 70% in the assay with SK-OV-3 ovarian; 73.9% in the assay with IGROV1 ovarian; 50.9% in the assay with OVCAR-3 ovarian. For the same compound, the growth in the assay on HS 578T breast is 43.5%; in the assay with NCI/ADR-RES ovarian, 103%.
Take `Cc1ccc(CNc2ccc3nc(CCC(C)C)[nH]c3c2)cc1`: the growth in the assay with SK-MEL-2 melanoma was 107%; in the assay with EKVX NSCLC it was 96%; in the assay with SN12C renal, 85.9%; in the assay with UO-31 renal it was 68.6%; in the assay on TK-10 renal, 113%; with ACHN renal it was 99.3%. For the same compound, the growth with CAKI-1 renal was 89.1%; in the assay on A498 renal it was 97.1%; in the assay on CCRF-CEM leukemia, 93.7%; in the assay with MOLT-4 leukemia it was 81.4%; in the assay with SR leukemia, 85.9%; in the assay with RPMI-8226 leukemia, 87.4%. For the same compound, the growth is 89.9% in the assay on OVCAR-8 ovarian; 101% in the assay with OVCAR-5 ovarian; 85.1% with OVCAR-4 ovarian; 100% in the assay on SK-OV-3 ovarian; 77.4% with IGROV1 ovarian; 88.9% with OVCAR-3 ovarian. The growth is 96.3% in the assay on HS 578T breast and 89.6% in the assay on NCI/ADR-RES ovarian.
Turning to `O=C(NC(Cc1nnc2n(Cc3ccccc3)c(=O)c3c4c(sc3n12)CCCC4)c1ccccc1)c1ccccc1` (stereo not given), the growth in the assay on SK-MEL-2 melanoma is 108%; in the assay on EKVX NSCLC, 99.3%; in the assay on SN12C renal it was 119%; in the assay on UO-31 renal, 65%; in the assay with TK-10 renal, 119%; in the assay with ACHN renal, 127%. Moreover, the growth is 101% in the assay on CAKI-1 renal; 109% with A498 renal; 61.9% in the assay with CCRF-CEM leukemia; 61.2% in the assay on MOLT-4 leukemia; 104% in the assay on SR leukemia; 123% in the assay on RPMI-8226 leukemia. Further, the growth in the assay with OVCAR-8 ovarian is 77.1%; in the assay with OVCAR-5 ovarian, 86.7%; with OVCAR-4 ovarian, 103%; with SK-OV-3 ovarian, 110%; with IGROV1 ovarian, 54.9%; in the assay with OVCAR-3 ovarian it was 107%. Moreover, the results for the growth in the assay on HS 578T breast and in the assay with NCI/ADR-RES ovarian were 101% and 87.9%, respectively.
As for `C=CCN1C(=O)c2cccc3c(N4CCOCC4)ccc(c23)C1=O`, the growth was -28.1% (active) in the assay with SK-MEL-2 melanoma; -7.17% (active) in the assay with EKVX NSCLC; 17% in the assay on SN12C renal; -3.07% (active) in the assay on UO-31 renal; -12.9% (active) in the assay on TK-10 renal; 18.6% in the assay on ACHN renal. Moreover, the growth with CAKI-1 renal is -39.5% (active); with A498 renal, -57% (active); in the assay with CCRF-CEM leukemia, -7.18% (active); in the assay with MOLT-4 leukemia it was -21.2% (active); in the assay with SR leukemia, -9.38% (active); in the assay with RPMI-8226 leukemia, -25.8% (active). Also, the growth in the assay on OVCAR-8 ovarian was 20.7%; in the assay with OVCAR-5 ovarian, 21.4%; in the assay on OVCAR-4 ovarian it was 14.4%; in the assay on SK-OV-3 ovarian, 13.9%; with IGROV1 ovarian it was -14.5% (active); in the assay on OVCAR-3 ovarian it was -66.4% (active). The figures for the growth with HS 578T breast and with NCI/ADR-RES ovarian were 4.58% (active) and 6.06% (active), respectively.
Take `CCSc1oc(C)nc1[P+](c1ccccc1)(c1ccccc1)c1ccccc1`: the growth in the assay with SK-MEL-2 melanoma was 50%; in the assay with EKVX NSCLC it was 25.9%; with SN12C renal, 27.7%; in the assay on UO-31 renal, 82.3%; in the assay with TK-10 renal, 48.1%; with ACHN renal, 83.4%. The growth is 70.6% with CAKI-1 renal; 19.3% with A498 renal; 37.7% with CCRF-CEM leukemia; 38.4% in the assay with MOLT-4 leukemia; 36.2% in the assay on SR leukemia; 5.08% (active) with RPMI-8226 leukemia. Moreover, the growth in the assay with OVCAR-8 ovarian is 21.5%; with OVCAR-5 ovarian it was 69.2%; in the assay on OVCAR-4 ovarian, 38.2%; in the assay with SK-OV-3 ovarian it was 28%; with IGROV1 ovarian, 30.3%; in the assay with OVCAR-3 ovarian, 15.8%. Moreover, the growth was 56.3% with HS 578T breast and 97.8% in the assay on NCI/ADR-RES ovarian.
For `CCN(CC)CCCN1C(=O)c2c(c(C)c3c(oc4ccc(OC)cc43)c2C)C1=O`, the growth in the assay with SK-MEL-2 melanoma was 108%; in the assay on EKVX NSCLC, 105%; in the assay on SN12C renal, 100%; with UO-31 renal, 64.5%; with TK-10 renal, 110%; in the assay on ACHN renal it was 42.8%. The growth with CAKI-1 renal was 92.6%; in the assay with A498 renal, 99.1%; in the assay with CCRF-CEM leukemia it was 93.9%; in the assay with MOLT-4 leukemia, 96.4%; in the assay on SR leukemia, 102%; in the assay with RPMI-8226 leukemia it was 99.3%. Also, the growth in the assay with OVCAR-8 ovarian is 93.3%; in the assay on OVCAR-5 ovarian it was 114%; with OVCAR-4 ovarian it was 117%; in the assay with SK-OV-3 ovarian it was 109%; with IGROV1 ovarian, 94.6%; in the assay with OVCAR-3 ovarian it was 108%. Also, the growth with HS 578T breast is 99.2%; with NCI/ADR-RES ovarian, 95.7%.
